# Experimental data published in PubChem BioAssay (EPA / NIEHS).
# Several values for one entry are separate records, joined by “and”; a condition that tells them apart may be missing. Identical values can stand only once. Where a structure was tested more than once in an assay, its records may differ in their call. Activity calls are given as the source filed them. The calls were made as follows: active = hit-call score of the fitted dose curve at least 0.9, where 1 is the maximum; inactive = score below 0.9.
# Legend:
# [1] = ATG_CRE_CIS: Attagene CIS-FACTORIAL HepG2 Assay for human cAMP Responsive Element (CRE) binding protein 3 (AID 2282926); settings: HepG2 CRE cis-reporter, Attagene multiplexed mRNA; actives raise or lower the signal
# In short: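 HepG2 cells transiently transfected with a multiplexed reporter library (CRE-driven unit among them) were dosed for 24 h. Reporter mRNA was quantified by RT-PCR, fluorescent labelling, HpaI digestion and capillary electrophoresis, with bidirectional fitting against DMSO baseline.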
# [2] = target: CCAAT/enhancer-binding protein beta (Homo sapiens) (UniProt P17676); assay: ATG_C_EBP_CIS: Attagene CIS-FACTORIAL HepG2 Assay for human CCAAT/Enhancer Binding Protein (C/EBP) beta (AID 2282927); settings: HepG2 Attagene cis-factorial transcription factor reporter; actives raise or lower the signal
# Chain of CCAAT/enhancer-binding protein beta (Homo sapiens) (P17676 whole entry, looked up): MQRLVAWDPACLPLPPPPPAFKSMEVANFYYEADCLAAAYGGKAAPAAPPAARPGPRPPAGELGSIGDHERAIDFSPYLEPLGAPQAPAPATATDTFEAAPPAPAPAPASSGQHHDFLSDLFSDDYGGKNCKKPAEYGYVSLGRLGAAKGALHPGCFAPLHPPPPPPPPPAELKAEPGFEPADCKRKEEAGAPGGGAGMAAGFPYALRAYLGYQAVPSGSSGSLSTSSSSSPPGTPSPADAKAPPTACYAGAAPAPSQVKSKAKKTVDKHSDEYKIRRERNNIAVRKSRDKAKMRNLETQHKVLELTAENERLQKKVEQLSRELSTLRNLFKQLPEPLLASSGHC
# In short: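 HepG2 transiently transfected with multiplexed reporter units under cis-regulatory promoters reporting endogenous C/EBPb activity. After 24 h exposure, reporter mRNA assayed by RT-PCR, fluorescent labelling, HpaI digestion and capillary electrophoresis; bidirectional fitting versus DMSO.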
# [3] = ATG_CMV_CIS: Attagene CIS-FACTORIAL HepG2 Assay for human CMV (Internal Marker) (AID 2282928); settings: HepG2 CMV promoter reporter, transcription factor profiling; actives raise or lower the signal;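 also: endpoint acts as a background internal control marker rather than a target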
# In short: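 HepG2 cells transiently transfected with multiple cis-regulated reporter units; 24 h compound exposure. Reporter mRNA quantified by RT-PCR, 6-FAM primer-extension labeling, HpaI digestion and capillary electrophoresis; bidirectional fitting against DMSO baseline.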
# [4] = ATG_DR4_LXR_CIS: Attagene CIS-FACTORIAL HepG2 Assay for human Liver X Receptor (LXR), DR4 submotif (AID 2282929); settings: HepG2 Attagene DR4 cis-reporter, mRNA transcription; actives raise or lower the signal
# In short: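 Total RNA from 24 h-treated, MRTU-transfected HepG2 cells underwent reverse transcription, PCR, fluorescent primer extension and restriction digestion before capillary electrophoresis. Both increases and decreases in reporter signal were fitted against DMSO.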
# [5] = target: Aryl hydrocarbon receptor (Homo sapiens) (UniProt P35869); assay: ATG_Ahr_CIS: Attagene CIS-FACTORIAL HepG2 Assay for human Aryl Hydrocarbon Receptor (Ahr) (AID 2282930); settings: HepG2 AhR cis-factorial reporter transcription; actives raise or lower the signal
# Chain of Aryl hydrocarbon receptor (Homo sapiens) (P35869 whole entry, looked up): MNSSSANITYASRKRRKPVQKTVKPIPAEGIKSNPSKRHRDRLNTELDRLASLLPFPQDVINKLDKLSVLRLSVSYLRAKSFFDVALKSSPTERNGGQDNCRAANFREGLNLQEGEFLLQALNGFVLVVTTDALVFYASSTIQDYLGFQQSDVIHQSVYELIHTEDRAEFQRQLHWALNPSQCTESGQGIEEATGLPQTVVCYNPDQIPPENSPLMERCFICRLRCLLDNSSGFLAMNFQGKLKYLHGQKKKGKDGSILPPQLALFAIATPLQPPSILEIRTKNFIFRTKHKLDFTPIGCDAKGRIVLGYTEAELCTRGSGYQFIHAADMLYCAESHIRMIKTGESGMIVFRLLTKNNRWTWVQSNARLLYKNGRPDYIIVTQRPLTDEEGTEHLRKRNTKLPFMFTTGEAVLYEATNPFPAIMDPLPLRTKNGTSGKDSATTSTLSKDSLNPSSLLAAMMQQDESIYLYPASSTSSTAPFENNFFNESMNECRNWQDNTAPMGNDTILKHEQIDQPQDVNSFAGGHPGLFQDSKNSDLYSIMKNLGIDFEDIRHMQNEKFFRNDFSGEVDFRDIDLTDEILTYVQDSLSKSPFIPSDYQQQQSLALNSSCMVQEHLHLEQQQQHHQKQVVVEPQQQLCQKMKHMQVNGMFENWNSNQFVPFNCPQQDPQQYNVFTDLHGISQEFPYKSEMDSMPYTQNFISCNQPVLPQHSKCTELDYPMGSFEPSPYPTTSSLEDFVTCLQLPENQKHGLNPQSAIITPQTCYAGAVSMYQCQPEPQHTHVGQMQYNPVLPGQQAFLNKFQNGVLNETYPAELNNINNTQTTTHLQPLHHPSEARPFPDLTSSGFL
# In short: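 HepG2 cells transiently transfected with cis-element-driven multiplexed reporter units; endogenous AhR activity read as reporter mRNA 24 h after dosing, via RT-PCR, 6-FAM labelling, HpaI digestion and capillary electrophoresis. Bidirectional fit relative to DMSO.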
# [6] = ATG_AP_1_CIS: Attagene CIS-FACTORIAL HepG2 Assay for human Activator Protein 1 (AP-1) (AID 2282931); settings: HepG2 Attagene cis-factorial AP-1 reporter mRNA; actives raise or lower the signal
# In short: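 HepG2, transient cis-reporter transfection; 24 h; readout RT-PCR/CE fluorescence; DMSO baseline, gain and loss fitted.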
# [7] = ATG_AP_2_CIS: Attagene CIS-FACTORIAL HepG2 Assay for human Activator Protein 2 (AP-2) (AID 2282932); settings: HepG2 AP-2 cis-reporter, Attagene transcription factor profiling; actives raise or lower the signal
# In short: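 HepG2 cells transiently transfected with cis-element reporter units and exposed for 24 h. Reporter mRNA measured by RT-PCR, FAM labelling, HpaI digestion and capillary electrophoresis. Changes in either direction fitted relative to DMSO.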
# [8] = ATG_BRE_CIS: Attagene CIS-FACTORIAL HepG2 Assay for human Bone Morphogenetic Protein (BMP) Response Element (BRE) (AID 2282933); settings: HepG2 BMP response element reporter, Attagene transcription factor profiling; actives raise or lower the signal
# In short: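 Fluorescence-labelled reporter cDNA fragments, separated by capillary electrophoresis, gave the signal for this component of a 52-readout multiplex. HepG2 cells were transfected, exposed to chemicals for 24 h, and compared with DMSO using bidirectional fitting.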
# [9] = target: Retinoic acid receptor alpha (Homo sapiens) (UniProt P10276); assay: ATG_DR5_RAR_CIS: Attagene CIS-FACTORIAL HepG2 Assay for human Retinoic Acid Receptor Alpha (RARE), DR5 submotif (AID 2282934); settings: HepG2 Attagene cis-factorial RARE DR5 reporter, mRNA; actives raise or lower the signal
# Chain of Retinoic acid receptor alpha (Homo sapiens) (P10276 whole entry, looked up): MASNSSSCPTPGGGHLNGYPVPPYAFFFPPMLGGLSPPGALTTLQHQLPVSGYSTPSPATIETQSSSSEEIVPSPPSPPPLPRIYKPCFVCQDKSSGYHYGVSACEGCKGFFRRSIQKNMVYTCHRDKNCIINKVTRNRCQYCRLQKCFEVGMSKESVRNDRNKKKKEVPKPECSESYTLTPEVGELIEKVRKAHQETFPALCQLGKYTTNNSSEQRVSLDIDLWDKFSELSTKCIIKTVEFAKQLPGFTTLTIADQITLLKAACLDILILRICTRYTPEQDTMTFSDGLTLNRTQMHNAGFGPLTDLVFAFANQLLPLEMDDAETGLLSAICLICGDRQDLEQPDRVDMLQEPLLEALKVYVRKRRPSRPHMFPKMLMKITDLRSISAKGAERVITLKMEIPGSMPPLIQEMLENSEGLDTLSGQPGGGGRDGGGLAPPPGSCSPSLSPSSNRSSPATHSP
# In short: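 HepG2 cells transiently transfected with multiplexed reporter units; DR5 cis-element drives reporter through endogenous transcription factors. After 24 h dosing, reporter mRNA quantified by RT-PCR, fluorescent labeling, HpaI digestion and capillary electrophoresis; bidirectional fitting versus DMSO.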
# [10] = target: Transcription factor E2F1 (Homo sapiens) (UniProt Q01094); assay: ATG_E2F_CIS: Attagene CIS-FACTORIAL HepG2 Assay for human E2F Transcription Factor 1 (AID 2282935); settings: HepG2 Attagene cis-reporter, E2F reporter RNA transcripts; actives raise or lower the signal
# Chain of Transcription factor E2F1 (Homo sapiens) (Q01094 whole entry, looked up): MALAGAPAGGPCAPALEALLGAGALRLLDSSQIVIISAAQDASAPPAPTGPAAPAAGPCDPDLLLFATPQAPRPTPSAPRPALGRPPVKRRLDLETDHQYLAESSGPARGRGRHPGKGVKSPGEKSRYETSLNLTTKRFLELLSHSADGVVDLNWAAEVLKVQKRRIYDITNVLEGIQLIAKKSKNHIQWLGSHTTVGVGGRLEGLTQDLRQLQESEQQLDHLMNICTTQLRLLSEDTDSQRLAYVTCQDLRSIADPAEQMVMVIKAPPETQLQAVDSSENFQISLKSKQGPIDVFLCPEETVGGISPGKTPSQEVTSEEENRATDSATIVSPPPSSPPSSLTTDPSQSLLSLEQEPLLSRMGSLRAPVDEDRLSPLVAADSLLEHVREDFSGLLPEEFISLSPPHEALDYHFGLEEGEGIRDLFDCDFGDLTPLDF
# In short: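 Endogenous E2F1 activity read through cis-promoter reporter units transfected into HepG2. After 24 h compound treatment, reporter mRNA measured by RT-PCR, HpaI digestion and capillary electrophoresis. Bidirectional fit versus DMSO.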
Structure (SMILES),outcome [1],outcome [2],AC50 [3],AC50 [4],outcome [5],AC50 [6],outcome [7],AC50 [8],outcome [9],outcome [10],outcome [3],outcome [4],AC50 [5],outcome [6],outcome [8],AC50 [1],AC50 [2],AC50 [7],AC50 [10]
CC(C)OC(=O)C(C)(C)Oc1ccc(C(=O)c2ccc(Cl)cc2)cc1,inactive,inactive,67.9 µM (active),61 µM (active),inactive,74.4 µM (active),inactive,45.7 µM (active),inactive,inactive,–,–,–,–,–,–,–,–,–
CC(C)NCC(O)c1ccc(O)c(O)c1 (stereo unspecified),inactive,inactive,–,–,–,–,inactive,–,–,inactive,inactive,inactive,64.9 µM (active),inactive,inactive,–,–,–,–
CC(C)COC(=O)CCCCC(=O)OCC(C)C,inactive,inactive,–,–,inactive,–,inactive,–,inactive,inactive,inactive,inactive,–,inactive,inactive,–,–,–,–
O=C1O[C@H]([C@H](O)CO)C(O)=C1O,inactive,inactive,–,–,inactive,–,inactive,–,–,inactive,inactive,inactive,–,inactive,inactive,–,–,–,–
CN(C)C(=O)NC1(c2ccccc2)CCN(CC[C@@]2(c3ccc(F)c(F)c3)CN(C(=O)c3ccccc3)CCO2)CC1,inactive,inactive,–,–,inactive,100 µM (active),inactive,–,–,inactive,inactive,inactive,–,–,inactive,–,–,–,–
CC(C)c1cccc(C(C)C)c1,inactive,inactive,–,–,inactive,–,inactive,–,inactive,inactive,inactive,inactive,–,inactive,inactive,–,–,–,–
COc1ccc(C(=O)Nc2nc3ccccc3c(NCc3ccccc3)c2C#N)cc1,inactive,inactive,3.82 µM (active),–,–,–,inactive,–,–,inactive,–,inactive,0.421 µM (active),inactive,inactive,–,–,–,–
CC(COCC(C)OC(=O)c1ccccc1)OC(=O)c1ccccc1 (stereo unspecified),inactive,inactive,–,–,inactive,–,inactive,–,inactive,inactive,inactive,inactive,–,inactive,inactive,–,–,–,–
CCOCCOCCO,inactive,inactive,–,–,inactive,–,inactive,–,–,inactive,inactive,inactive,–,inactive,inactive,–,–,–,–
CCc1nc(N)nc(N)c1-c1ccc(Cl)cc1,–,–,2.18 µM (active),–,inactive,2.53 µM (active),inactive,–,–,inactive,–,inactive,–,–,inactive,100 µM (active),15 µM (active),–,–
CCCCc1nc2cccnc2n1Cc1ccc(-c2ccccc2-c2nnn[nH]2)cc1,inactive,inactive,–,–,inactive,–,inactive,–,–,inactive,inactive,inactive,–,inactive,inactive,–,–,–,–
N[C@@H](Cc1c[nH]c2ccccc12)C(=O)O,inactive,inactive,–,–,–,–,inactive,–,inactive,inactive,inactive,inactive,24 µM (active),inactive,inactive,–,–,–,–
CN(C)C(=O)NC1(c2ccccc2)CCN(CCC[C@]2(c3ccc(Cl)c(Cl)c3)CCCN(C(=O)c3ccccc3)C2)CC1,–,–,–,4.53 µM (active),inactive,2.75 µM (active),inactive,–,–,inactive,inactive,–,–,–,inactive,4.22 µM (active),5.22 µM (active),–,–
CC1=C(C)S(=O)(=O)CCS1(=O)=O,inactive,–,143 µM (active),–,inactive,166 µM (active),inactive,–,–,inactive,–,inactive,–,–,inactive,–,129 µM (active),–,–
CSc1ccc(Oc2ccc(S(N)(=O)=O)cc2CN(C)C)cc1C,inactive,inactive,–,–,inactive,–,–,–,–,inactive,inactive,inactive,–,inactive,inactive,–,–,26.8 µM (active),–
CCN(CC)CCOc1ccc(C(=C(Cl)c2ccccc2)c2ccccc2)cc1,inactive,inactive,7.17 µM (active),3.89 µM (active) and 3.11 µM (active),–,–,inactive,–,inactive,inactive,inactive,inactive,–,inactive,inactive,12.8 µM (active),17.4 µM (active),11.4 µM (active),–
Nc1nc(=S)c2[nH]cnc2[nH]1,inactive,–,19 µM (active),–,–,12 µM (active),inactive,–,inactive,inactive,–,inactive,66.3 µM (active),–,inactive,–,100 µM (active),–,–
CN(C)CCCN1c2ccccc2Sc2ccc(Cl)cc21,inactive,inactive,–,9.33 µM (active),inactive,18.2 µM (active),inactive,–,–,inactive,inactive,–,–,–,inactive,–,–,–,–
CCCCCCC(C=O)=Cc1ccccc1,inactive,inactive,74.3 µM (active),–,–,60 µM (active),inactive,44.9 µM (active),inactive,inactive,inactive,inactive,37.4 µM (active) and 60 µM (active),inactive,inactive,–,–,–,–
CCCCC(CC)COP(=O)(OCC(CC)CCCC)OCC(CC)CCCC (stereo unspecified),inactive,inactive,–,–,–,–,inactive,–,–,inactive,inactive,inactive,68.9 µM (active),inactive,inactive,–,–,–,–
O=C(O)c1[nH]n(-c2ccc(S(=O)(=O)O)cc2)c(=O)c1N=Nc1ccc(S(=O)(=O)O)cc1,inactive,inactive,–,–,–,–,inactive,–,–,inactive,inactive,inactive,58.7 µM (active),inactive,inactive,–,–,–,–

Structure (SMILES),outcome [1],outcome [2],AC50 [3],AC50 [4],outcome [5],AC50 [6],outcome [7],AC50 [8],outcome [9],outcome [10],outcome [3],outcome [4],AC50 [5],outcome [6],outcome [8],AC50 [1],AC50 [2],AC50 [7],AC50 [10]
Cc1ccc(-c2cc(C(F)(F)F)nn2-c2ccc(S(N)(=O)=O)cc2)cc1,inactive,inactive,–,14.4 µM (active),inactive,–,inactive,–,inactive,inactive,inactive,–,–,inactive,inactive,–,–,–,–
CCCCC(CC)CO (stereo unspecified),inactive,inactive,–,–,inactive,–,inactive,–,–,inactive,inactive,inactive,–,inactive,inactive,–,–,–,–
CC(=O)O[C@]1(C(C)=O)CC[C@H]2[C@@H]3C=C(Cl)C4=CC(=O)[C@@H]5C[C@@H]5[C@]4(C)[C@H]3CC[C@@]21C,inactive,inactive,100 µM (active) and 73.3 µM (active) and 33.4 µM (active),51.7 µM (active) [middle of 4 runs],–,71.5 µM (active) [middle of 4 runs],inactive,30.1 µM (active) and 43.7 µM (active) and 33.4 µM (active),–,inactive,inactive,inactive,–,inactive,inactive,–,–,173 µM (active) and 60.4 µM (active),145 µM (active)
C#CC(O)C(CC)CCCC (stereo unspecified),inactive,–,–,161 µM (active),inactive,100 µM (active),–,–,–,inactive,inactive,–,–,–,inactive,–,128 µM (active),163 µM (active),–
C=CCc1ccc(OC)c(OC)c1,inactive,inactive,–,–,inactive,–,inactive,–,–,inactive,inactive,inactive,–,inactive,inactive,–,–,–,–
Cc1c(C)c2c(c(C)c1O)CCC(C)(COc1ccc(CC3SC(=O)NC3=O)cc1)O2 (stereo unspecified),inactive,inactive,–,6.81 µM (active),inactive,9.14 µM (active),inactive,–,–,inactive,inactive,–,–,–,inactive,–,–,–,–
CCCCCCCCCCCCCCOS(=O)(=O)O,inactive,inactive,–,–,inactive,–,inactive,–,–,inactive,inactive,inactive,–,inactive,inactive,–,–,–,–
NC1CCCCC1,inactive,inactive,–,–,inactive,–,inactive,–,inactive,inactive,inactive,inactive,–,inactive,inactive,–,–,–,–
CCCCOC(=O)CCCCC(=O)OCCCC,inactive,inactive,154 µM (active),–,–,–,inactive,–,inactive,inactive,–,inactive,–,inactive,inactive,–,–,–,–
C/C=C/c1ccc(OC)cc1,inactive,inactive,–,–,inactive,–,inactive,–,–,inactive,inactive,inactive,–,inactive,inactive,–,–,–,–
NC=O,inactive,inactive,–,–,–,–,inactive,–,inactive,inactive,inactive,inactive,–,inactive,inactive,–,–,–,–
CC(N)=O,inactive,inactive,–,–,–,–,inactive,–,inactive,inactive,inactive,inactive,–,inactive,inactive,–,–,–,–
CC(C)(O)c1ccc(CNC(=O)c2cccnc2Oc2ccc(F)cc2)cc1,inactive,inactive,–,0.184 µM (active),–,–,inactive,–,inactive,inactive,inactive,–,–,inactive,inactive,–,–,–,–
COc1ccc(OC(F)(F)F)cc1CN[C@H]1CCCN[C@H]1c1ccccc1,inactive,inactive,–,–,inactive,–,inactive,–,–,inactive,inactive,inactive,–,inactive,inactive,–,–,–,–
O=[Si]=O,inactive,inactive,–,–,–,–,inactive,–,inactive,inactive,inactive,inactive,–,inactive,inactive,–,–,–,–
CC(C)(C)c1ccccc1,inactive,inactive,–,–,–,–,inactive,–,inactive,inactive,inactive,inactive,–,inactive,inactive,–,–,–,–
O=NO,inactive,inactive,–,–,–,–,inactive,–,inactive,inactive,inactive,inactive,–,inactive,inactive,–,–,–,–
O=Cc1ccccc1C=O,inactive,inactive,–,–,–,–,inactive,–,inactive,inactive,inactive,inactive,–,inactive,inactive,–,–,–,–
NC(=Nc1ccccc1)Nc1ccccc1,inactive,inactive,–,61.8 µM (active),–,–,inactive,–,–,inactive,inactive,–,13.1 µM (active),inactive,inactive,–,–,–,–
Cc1ccc(C(C)(C)C)c(O)c1,–,inactive,100 µM (active),167 µM (active),inactive,–,inactive,–,–,inactive,–,–,–,inactive,inactive,147 µM (active),–,–,–
